The values that follow come from PubChem BioAssay (NCI).

SMILES strings stand for the structures. This is part of a sample that, as a whole, favours compounds with a hit. Of some 83,000 tested, about 20% had one in any assay.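 Treatment: one concentration, 48 hours, 96-well format. Scoring: percent growth, with anything below 10 considered active.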 Values without a mark were called inactive. Calls of active or inactive are those of the source.

What all share (test): NCI-60 one-dose screen, 48 h (100 = growth as untreated, 0 = no growth, -100 = all killed)
Assay [1] deals with DU-145 prostate. The note with it: 10 µM unless noted.
Assay [2] has as its system K-562 leukemia. The note with it: 10 µM unless noted.
The test system of assay [3] is MALME-3M melanoma. The note with it: 10 µM unless noted.
In assay [4] the test system is MDA-MB-231 breast. The following applies: 10 µM unless noted.
For assay [5], the system named is RXF 393 renal. The following applies: 10 µM unless noted.
Assay [6] has as its system SF-268 CNS. The note with it: 10 µM unless noted.
For assay [7], the system named is SF-295 CNS. The note with it: 10 µM unless noted.
Assay [8] relates to SF-539 CNS. The following applies: 10 µM unless noted.
In assay [9] the test system is UACC-257 melanoma. The following applies: 10 µM.
The subject of assay [10] is M14 melanoma. The note with it: 10 µM unless noted.

For the molecule `CCCOC(=O)C1(O)CCCC1`, the growth was 123% in [1]; 110% in assay [2]; 96.3% in assay [3]; 112% in [4]; 103% in assay [5]; 121% in [6]. Besides, the growth in [7] was 105%; in assay [8], 88.1%; in assay [9], 103%; in [10], 107%.

As for `COc1ccc(S(=O)(=O)NCCNc2nccc(-c3c(-c4ccccc4)nc4sccn34)n2)cc1`, the growth in assay [1] was 20.2%; in [2], 18.5%; in [3] it was 60.9%; in assay [4], 36.6%; in assay [5] it was 30.8%; in assay [6], 20.5%. The growth is 16.6% in assay [7], 45.3% in [8], 46% in assay [9] and 29.4% in assay [10].

With `O=C1N=C(c2c(-c3[nH]c(=O)c4ccc(Br)cc4c3O)c(O)c3ccccc3c2O)C(=O)c2cc(Br)ccc21`, the growth in [1] is -38.2% (active); in assay [2], 14.3%; in assay [3], -74.3% (active); in assay [4], -8.73% (active); in [5], -76.1% (active); in [6], -41.4% (active). Also, the growth in [7] was 17.2%; in [8], -57.7% (active); in [9], -51.6% (active); in assay [10] it was -31.9% (active).

In the case of `COc1ccc(C(=O)c2cc(OC)c(OC)c(OC)c2)cc1/C=C/C(=O)c1ccc(OC)c(OC)c1`, the growth in assay [1] was -4.98% (active); in assay [2], 12.3%; in assay [3], 56.6%; in assay [4], 26.1%; in [5], 29.3%; in assay [6] it was 17%. For the same molecule, the growth was -46.2% (active) in assay [7], -23.5% (active) in assay [8], 49.1% in assay [9] and 36.2% in assay [10].

On to `COc1cccc(/C=C/C(=O)c2sc(Nc3ccc(O)cc3)nc2C)c1`, for which the growth in assay [1] was 94.9%; in [2], 79.1%; in assay [3], 95%; in assay [4] it was 105%; in assay [5], 84.6%; in assay [6], 61.2%. Also, the growth in [7] is 104%; in assay [8] it was 74.5%; in [9], 85%; in assay [10], 95.4%.

`COc1cc(NC(=O)c2cc3ccccc3nc2Nc2ccc(F)cc2)cc(OC)c1OC`: the growth is 69.8% in assay [1]; 37.3% in [2]; 66.7% in assay [3]; 51.2% in assay [4]; 50.6% in assay [5]; 50.9% in [6]. For the same molecule, the growth is 39.5% in assay [7], 40.5% in assay [8], 27.6% in [9] and 30.2% in assay [10].

Turning to `Cc1ccc(Cn2c(-c3cccs3)nc3ccccc32)cc1`, the growth in assay [1] was 110%; in assay [2] it was 5.16% (active); in assay [3], 120%; in assay [4], 96.2%; in [5] it was 92.5%; in assay [6] it was 104%. In addition, the growth was 72% in assay [7], 102% in assay [8], 89.9% in assay [9] and 107% in assay [10].

In the case of `COc1ccc(-n2cnc3c(sc4ncc(Cl)cc43)c2=O)cc1`, the growth in [1] is 83.6%; in assay [2], 87.9%; in [3], 88.2%; in assay [4], 113%; in [5] it was 106%; in assay [6], 65.8%. The growth was 44.2% in assay [7], 91.6% in assay [8], 90.8% in [9] and 105% in assay [10].

Turning to `CCOC(=O)C1=C(C)NC(=O)NC1c1ccc(OCC(=O)N/N=C/c2ccc(Cl)cc2)cc1` (stereo not given), the growth in assay [1] was 106%; in assay [2], 94.9%; in assay [3], 101%; in [4], 98.7%; in [5], 95.6%; in [6], 95.1%. Moreover, the growth is 99.5% in [7], 91.3% in assay [8], 68.7% in assay [9] and 94.6% in assay [10].

Consider `Clc1ccc2c(c1)NC1(CCSc3ccccc31)n1nccc1-2` (stereo not given), for which the growth in [1] is 103%; in assay [2], 97.4%; in [3], 85.8%; in assay [4], 98.1%; in [5] it was 119%; in assay [6], 94.8%. In addition, the growth is 97.4% in assay [7], 92.4% in assay [8], 97.4% in assay [9] and 96.6% in [10].

In the case of `COc1ccc(-c2cn[nH]c2-c2cc(OC)c3c(c2)OCO3)cc1`, the growth was 12.4% in assay [1]; 10.1% in [2]; 30.9% in assay [3]; 11% in [4]; -31.3% (active) in assay [5]; 37.6% in assay [6]. For the same molecule, the growth is -10.4% (active) in assay [7], -28.7% (active) in assay [8], 66.9% in [9] and 16% in assay [10].

Take `CCCCCC(=O)OCc1ccccc1`: the growth in assay [1] was 103%; in [2] it was 84.9%; in assay [3] it was 85.9%; in assay [4], 109%; in [5], 105%; in [6], 97.2%. Moreover, the growth in assay [7] was 99.8%; in assay [8], 98.8%; in assay [9], 96.8%; in [10], 94.9%.

As to `O=S(=O)(NCCCNc1nccc(-c2c(-c3ccccc3)nc3sccn23)n1)c1ccc(F)cc1`, the growth is 44.8% in assay [1]; 26.4% in assay [2]; 67.9% in assay [3]; 58.4% in assay [4]; 47.2% in assay [5]; 51% in assay [6]. Moreover, the growth in assay [7] is 29.8%; in assay [8], 82%; in [9] it was 71.3%; in [10] it was 35%.
